Data: the supplement of paper PMC13380429

Tested on: Vero E6 infected with SARS-CoV-2
Test: inhibition of SARS-CoV-2 cytopathic effect; higher = more antiviral protection, active = above 15
Conditions: 48 h

Measured: inhibition of SARS-CoV-2 cytopathic effect

CC1=C(C)C(=O)C(C(CCCCCC(=O)O)c2ccccc2)=C(C)C1=O (stereo not given) [seratrodast]
inactive: 1 nM -0.6% | 8.33 nM -1.68% | 100 nM 1.92% | 833.33 nM 2.24% | 10000 nM 1.24%

COc1ccc(CCC(=O)c2c(O)cc(O[C@@H]3O[C@H](CO)[C@@H](O)[C@H](O)[C@H]3O[C@@H]3O[C@@H](C)[C@H](O)[C@@H](O)[C@H]3O)cc2O)cc1O [Neohesperidin dihydrochalcone (Nhdc)]
inactive: 1 nM -1.62% | 8.33 nM -3.36% | 100 nM -1.21% | 833.33 nM 0.9% | 10000 nM -1.64%

CN1CCN(c2ccc(Nc3ncc4cc(C#N)c(=O)n(C5CCCC5)c4n3)cc2)CC1
inactive: 1 nM 1.39% | 8.33 nM 1.36% | 100 nM -0.35% | 833.33 nM -6.03% | 10000 nM -6.23%

CNC(=O)O[C@H]1COc2ccc(N3CCN(C4COC4)CC3)cc2[C@@H]1NC(=O)c1ccc(F)cc1
inactive: 1 nM 1.12% | 8.33 nM -0.75% | 100 nM -1.06% | 833.33 nM 0.34% | 10000 nM 1.4%

COc1ccc2[nH]c([S+]([O-])Cc3ncc(C)c(OC)c3C)nc2c1 (stereo not given) [omeprazole]
inactive: 1 nM 0.48% | 8.33 nM 2.24% | 100 nM 1.08% | 833.33 nM 3.07% | 10000 nM 1.79%

C[C@@H]1CC[C@@]2(NC1)O[C@H]1C[C@H]3[C@@H]4CC=C5C[C@@H](O[C@@H]6O[C@H](CO)[C@@H](O[C@@H]7O[C@@H](C)[C@H](O)[C@@H](O)[C@H]7O)[C@H](O)[C@H]6O[C@@H]6O[C@@H](C)[C@H](O)[C@@H](O)[C@H]6O)CC[C@]5(C)[C@H]4CC[C@]3(C)[C@H]1[C@@H]2C [solamargine]
inactive: 1 nM -1.13% | 8.33 nM -0.16% | 100 nM 0.07% | 833.33 nM -3.82% | 10000 nM -15.1%
